# Test results from the supplement of paper PMC12282887.
# ± gives the standard deviation of the averaged measurements.
# Assays:
# Assay in all cases: promoter activity interaction Z-score (Lux/OD deviation from empty-vector control); higher = stronger promoter induction by the compound
# [1] = system: E. coli BW25113 acrABp lux reporter
# Procedure, shortened: (§1)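 Wild-type E. coli BW25113 and three single-gene deletion strains, each carrying a low-copy luxCDABE promoter reporter, were grown at 37°C in 40 µl LB Lennox per well of a 384-well plate. Every compound was applied at four 1:2 dilutions in biological duplicates, and OD600 and luminescence were read every 30 min for 12 h. Integration covered 0–8 h for wild type and 1–9 h for deletion strains, and wells under 10% of the median growth value were removed. Scores are Z-transformed residuals of growth-normalised luminescence fitted against a control.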
# [2] = system: E. coli BW25113 micFp lux reporter
# Procedure, shortened: as §1
# [3] = system: E. coli BW25113 ompFp lux reporter
# Procedure, shortened: as §1
# [4] = system: E. coli BW25113 robp lux reporter
# Procedure, shortened: as §1
# [5] = system: E. coli BW25113 soxSp lux reporter
# Procedure, shortened: as §1
# [6] = system: E. coli BW25113 tolCp lux reporter
# Procedure, shortened: as §1
# [7] = 17 µg/ml, genetic background: wild type
# [8] = 17 µg/ml, genetic background: ΔmarA
# [9] = 17 µg/ml, genetic background: Δrob
# [10] = 17 µg/ml, genetic background: ΔsoxS
# [11] = 34 µg/ml, genetic background: wild type
# [12] = 34 µg/ml, genetic background: ΔmarA
# [13] = 34 µg/ml, genetic background: Δrob
# [14] = 34 µg/ml, genetic background: ΔsoxS
# [15] = 68.1 µg/ml, genetic background: wild type
# [16] = 68.1 µg/ml, genetic background: ΔmarA
# [17] = 68.1 µg/ml, genetic background: Δrob
# [18] = 68.1 µg/ml, genetic background: ΔsoxS
# [19] = 136.2 µg/ml, genetic background: wild type
# [20] = 136.2 µg/ml, genetic background: ΔmarA
# [21] = 136.2 µg/ml, genetic background: Δrob
# [22] = 136.2 µg/ml, genetic background: ΔsoxS
smiles,measurement,setting,value
C[C@]12CC[C@@H]3c4ccc(O)cc4CC[C@H]3[C@@H]1CC[C@@H]2O [Estradiol],promoter activity interaction Z-score,[1]; [7],0.298 ± 0.0088
same,promoter activity interaction Z-score,[1]; [8],-0.217 ± 0.5
same,promoter activity interaction Z-score,[1]; [9],-0.138 ± 0.15
same,promoter activity interaction Z-score,[1]; [10],-0.335 ± 0.57
same,promoter activity interaction Z-score,[1]; [11],0.101 ± 0.01
same,promoter activity interaction Z-score,[1]; [12],0.101 ± 1.4
same,promoter activity interaction Z-score,[1]; [13],-0.0321 ± 0.063
same,promoter activity interaction Z-score,[1]; [14],-0.0568 ± 0.0019
same,promoter activity interaction Z-score,[1]; [15],-0.0194 ± 0.39
same,promoter activity interaction Z-score,[1]; [16],1.6 ± 0.16
same,promoter activity interaction Z-score,[1]; [17],-0.247 ± 0.35
same,promoter activity interaction Z-score,[1]; [18],-0.0269 ± 0.066
same,promoter activity interaction Z-score,[1]; [19],0.225 ± 0.041
same,promoter activity interaction Z-score,[1]; [20],-0.22 ± 0.31
same,promoter activity interaction Z-score,[1]; [21],-0.28 ± 0.4
same,promoter activity interaction Z-score,[1]; [22],0.453 ± 0.73
same,promoter activity interaction Z-score,[2]; [7],0.105 ± 0.31
same,promoter activity interaction Z-score,[2]; [8],-0.0854 ± 0.0072
same,promoter activity interaction Z-score,[2]; [9],-0.132 ± 0.0023
same,promoter activity interaction Z-score,[2]; [10],-0.254 ± 0.061
same,promoter activity interaction Z-score,[2]; [11],-0.221 ± 0.34
same,promoter activity interaction Z-score,[2]; [12],-0.0642 ± 0.01
same,promoter activity interaction Z-score,[2]; [13],-0.194 ± 0.16
same,promoter activity interaction Z-score,[2]; [14],0.292 ± 0.13
same,promoter activity interaction Z-score,[2]; [15],0.178 ± 0.23
same,promoter activity interaction Z-score,[2]; [16],0.0617 ± 0.15
same,promoter activity interaction Z-score,[2]; [17],-0.166 ± 0.3
same,promoter activity interaction Z-score,[2]; [18],0.179 ± 0.19
same,promoter activity interaction Z-score,[2]; [19],0.028 ± 0.51
same,promoter activity interaction Z-score,[2]; [20],0.118 ± 0.11
same,promoter activity interaction Z-score,[2]; [21],-0.079 ± 0.16
same,promoter activity interaction Z-score,[2]; [22],0.578 ± 0.0079
same,promoter activity interaction Z-score,[3]; [7],0.501 ± 0.11
same,promoter activity interaction Z-score,[3]; [8],-0.126 ± 0.37
same,promoter activity interaction Z-score,[3]; [9],-0.146 ± 0.11
same,promoter activity interaction Z-score,[3]; [10],0.0169 ± 0.25
same,promoter activity interaction Z-score,[3]; [11],-0.603 ± 0.43
same,promoter activity interaction Z-score,[3]; [12],-0.0141 ± 0.44
same,promoter activity interaction Z-score,[3]; [13],-0.554 ± 0.48
same,promoter activity interaction Z-score,[3]; [14],-0.0316 ± 0.18
same,promoter activity interaction Z-score,[3]; [15],-0.329 ± 0.44
same,promoter activity interaction Z-score,[3]; [16],0.821 ± 0.84
same,promoter activity interaction Z-score,[3]; [17],-0.486 ± 0.4
same,promoter activity interaction Z-score,[3]; [18],-0.581 ± 0.16
same,promoter activity interaction Z-score,[3]; [19],-0.397 ± 0.85
same,promoter activity interaction Z-score,[3]; [20],-0.336 ± 0.37
same,promoter activity interaction Z-score,[3]; [21],-0.534 ± 0.93
same,promoter activity interaction Z-score,[3]; [22],-0.638 ± 0.074
same,promoter activity interaction Z-score,[4]; [7],0.7215 ± 0.0031
same,promoter activity interaction Z-score,[4]; [8],0.25 ± 0.44
same,promoter activity interaction Z-score,[4]; [9],-0.0547 ± 0.13
same,promoter activity interaction Z-score,[4]; [10],0.453 ± 0.085
same,promoter activity interaction Z-score,[4]; [11],-0.0162 ± 0.89
same,promoter activity interaction Z-score,[4]; [12],-0.0102 ± 0.92
same,promoter activity interaction Z-score,[4]; [13],-0.0213 ± 0.28
same,promoter activity interaction Z-score,[4]; [14],0.926 ± 0.78
same,promoter activity interaction Z-score,[4]; [15],0.13 ± 0.81
same,promoter activity interaction Z-score,[4]; [16],1.9 ± 0.56
same,promoter activity interaction Z-score,[4]; [17],-0.509 ± 0.5
same,promoter activity interaction Z-score,[4]; [18],0.373 ± 0.42
same,promoter activity interaction Z-score,[4]; [19],0.104 ± 0.37
same,promoter activity interaction Z-score,[4]; [20],0.282 ± 0.21
same,promoter activity interaction Z-score,[4]; [21],-0.478 ± 0.3
same,promoter activity interaction Z-score,[4]; [22],0.863 ± 0.52
same,promoter activity interaction Z-score,[5]; [7],0.266 ± 0.12
same,promoter activity interaction Z-score,[5]; [8],0.0464 ± 0.17
same,promoter activity interaction Z-score,[5]; [9],-0.0494 ± 0.027
same,promoter activity interaction Z-score,[5]; [10],0.159 ± 0.028
same,promoter activity interaction Z-score,[5]; [11],-0.15 ± 0.012
same,promoter activity interaction Z-score,[5]; [12],0.102 ± 0.021
same,promoter activity interaction Z-score,[5]; [13],-0.334 ± 0.0093
same,promoter activity interaction Z-score,[5]; [14],0.0514 ± 0.057
same,promoter activity interaction Z-score,[5]; [15],-0.196 ± 0.013
same,promoter activity interaction Z-score,[5]; [16],0.057 ± 0.029
same,promoter activity interaction Z-score,[5]; [17],-0.104 ± 0.2
same,promoter activity interaction Z-score,[5]; [18],0.254 ± 0.52
same,promoter activity interaction Z-score,[5]; [19],-0.422 ± 0.035
same,promoter activity interaction Z-score,[5]; [20],-0.276 ± 0.077
same,promoter activity interaction Z-score,[5]; [21],-0.275 ± 0.2
same,promoter activity interaction Z-score,[5]; [22],-0.137 ± 0.099
same,promoter activity interaction Z-score,[6]; [7],0.895 ± 0.21
same,promoter activity interaction Z-score,[6]; [8],-0.343 ± 0.88
same,promoter activity interaction Z-score,[6]; [9],-0.103 ± 1
same,promoter activity interaction Z-score,[6]; [10],-0.491 ± 0.4
same,promoter activity interaction Z-score,[6]; [11],-0.0124 ± 0.71
same,promoter activity interaction Z-score,[6]; [12],-0.745 ± 0.26
same,promoter activity interaction Z-score,[6]; [13],-0.126 ± 1.3
same,promoter activity interaction Z-score,[6]; [14],0.321 ± 0.44
same,promoter activity interaction Z-score,[6]; [15],-0.293 ± 0.52
same,promoter activity interaction Z-score,[6]; [16],0.492 ± 0.095
same,promoter activity interaction Z-score,[6]; [17],0.143 ± 0.3
same,promoter activity interaction Z-score,[6]; [18],0.521 ± 0.57
same,promoter activity interaction Z-score,[6]; [19],0.506 ± 0.79
same,promoter activity interaction Z-score,[6]; [20],-0.446 ± 0.55
same,promoter activity interaction Z-score,[6]; [21],-0.721 ± 0.35
same,promoter activity interaction Z-score,[6]; [22],0.191 ± 0.75
